# ST2 IL33 inh: blocks human ST2 binding to IL-33 | Q01638 | AlphaLISA ST2-Fc/biotin-IL-33 interaction, 1 h | inhibition, % for hits at 17 µM | 2.3% of 78,000 active; in the data active = inhibition above about 30%
# Target sequence (Q01638 whole entry, looked up): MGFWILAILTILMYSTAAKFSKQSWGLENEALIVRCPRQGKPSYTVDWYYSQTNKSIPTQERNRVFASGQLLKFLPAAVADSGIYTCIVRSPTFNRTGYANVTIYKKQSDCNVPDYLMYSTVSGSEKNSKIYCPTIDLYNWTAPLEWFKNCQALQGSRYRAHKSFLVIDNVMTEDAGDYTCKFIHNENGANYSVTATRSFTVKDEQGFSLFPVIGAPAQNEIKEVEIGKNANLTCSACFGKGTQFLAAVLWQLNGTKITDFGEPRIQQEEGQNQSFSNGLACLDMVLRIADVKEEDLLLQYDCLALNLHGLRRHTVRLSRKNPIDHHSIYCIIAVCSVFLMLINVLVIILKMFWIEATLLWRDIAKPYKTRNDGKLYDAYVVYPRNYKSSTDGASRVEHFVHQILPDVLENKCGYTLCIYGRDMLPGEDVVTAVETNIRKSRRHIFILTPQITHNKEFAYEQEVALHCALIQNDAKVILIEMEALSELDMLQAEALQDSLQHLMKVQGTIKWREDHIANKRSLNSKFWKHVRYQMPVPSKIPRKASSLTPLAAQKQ
# Active calls of the source: *; i = inactive; ! = not active in a repeat. Shown is part of a subset that was picked to be rich in hits.
SMILES,ST2 IL33 inh
CN1C[C@@H](NC(=O)c2cccnc2)C[C@H]1c1nc(-c2ccc(Cl)cc2)no1,i
O=[N+]([O-])c1ccc(N2CCN(Cc3ccoc3)CC2)cc1,i
O=C(C(C(=O)N1CCOCC1)C12CC3CC(CC(C3)C1)C2)N1CCOCC1,i
Cc1cc(O)c(C=Nc2cccc(C(=O)O)c2)c(C)c1Cl,i
CC1(C)CC(=O)C2=C(C1)OC(N)=C(C#N)C2c1ccc(Cl)cc1Cl (configuration not stated),i
Cc1cccc(NC(=O)NCCc2nc3cccnc3n2C2CCCCC2)c1C,i
O=C(/C=C/c1cccs1)NCC1Cc2cc(Cl)cc(-c3ncccn3)c2O1 (configuration not stated),i
Cc1cccc(C)c1NS(=O)(=O)c1ccc2c(c1)c(=O)n(C)c(=O)n2C,i
O=C(c1ccc(Br)cc1)N1CCN=C1SCc1cccnc1,i
CC(=O)OC1CC2(C)C3CC=C4C(CC(OC5OC(CO)C(O)C(O)C5O)C(O)C4(C)C)C3(C)CCC2(C)C1C(C)(O)C(=O)CCC(C)(C)O (configuration not stated),i
CCCSc1nc2nc3c(cc2c(=O)n1-c1ccc(OC)cc1)COC(C)(C)C3,44%*
CN(C)c1oc(-c2ccc(F)cc2)nc1S(=O)(=O)c1ccccc1,i
CC(C)OC(=O)c1c(NC(=O)CSc2ncccn2)sc2c1CCCC2,i
CC(=O)Nc1ccc(OCc2ccccc2)cc1,i
Cc1noc2ncnc(N3CCC(N4CCCC(C(=O)N5CCCC5)C4)CC3)c12 (configuration not stated),i
Cc1cc(C)n(S(=O)(=O)c2ccc(Br)s2)n1,i
CCOC(=O)C(C)(C)Sc1nc2c(c(=O)n1-c1ccc(Br)cc1)SCC2,i
CCN1CC(CNc2ccc(-c3nc(-c4ccccc4F)no3)cn2)CC1=O (configuration not stated),i
CC(C)Oc1cccc(F)c1-c1ccc2c(c1)CC(=O)N2,i
COc1cc(C(=O)Nc2cc(C(F)(F)F)ccc2Cl)c(Br)c(OC)c1OC,i
CCc1nn(-c2ccccc2)c(NC(=O)C2CCCCn3nnnc32)c1C (configuration not stated),i
COc1cc(-c2nc(C=C3C(C)=Nc4ccccc43)c(O)o2)cc(OC)c1OC,34%*
COc1ccc(CNc2ccccc2C(=O)O)cc1,i
O=C1/C(=C/c2ccccc2)CC/C1=C\c1ccccc1,33%*
Cc1ncc([N+](=O)[O-])n1S(=O)(=O)c1ccc(Cl)cc1,i
SMILES,ST2 IL33 inh
c1ccc2c(-c3cc(NC4CCNCC4)nc4[nH]ccc34)n[nH]c2c1,46%*
CN(Cc1cn[nH]c1-c1ccc(F)cc1)C(=O)c1cn2c(n1)CNCC2,i
CCOc1cc(C2C(C#N)=C(N)OC3=C2C(=O)CC(C)(C)C3)ccc1O (configuration not stated),i
O=C(/C=C/c1cccs1)Nc1ncc(Cc2cccc(C(F)(F)F)c2)s1,i
O=C(COCc1ccccc1)NCc1cnn2ccccc12,i
COc1ccc(NS(C)(=O)=O)cc1,i
COc1ccc(-c2nn(-c3ccccc3)cc2CN(C)CCc2c(C)n[nH]c2C)c(F)c1,i
CC(=O)N(C1=C(NC2CCCCC2)C(=O)c2ccccc2C1=O)c1ccc(F)c(F)c1,45%*
COc1ccc(Br)cc1CC(=O)O,i
CCN(C)c1ccc(/C=C2/C(=O)NN(c3ccc(Cl)c(Cl)c3)C2=O)cc1,i
COc1cccc2cc(C(=O)NC(C)=O)c(=Nc3cccc(F)c3)oc12,i
O=C(Nc1nc2ccc(F)cc2s1)c1ccc(S(=O)(=O)N2CCc3ccccc3C2)cc1,i
Nc1ccc(-c2nc3ccc(-c4nc5ccc(N)cc5[nH]4)cc3[nH]2)cc1,35%*!
O=C(O)c1ccc2c(c1)C1C=CCC1C(c1ccc(Br)cc1)N2 (configuration not stated),i
CN1C[C@@H](NC(=O)c2ccccn2)C[C@H]1c1nc(-c2ccccn2)no1,i
CN1[C@H]2CC[C@@H]1CN(C(=O)C(=O)CCc1ccccc1)CC2,i
COc1cccc(N2C(=O)CC(Nc3ccc(N4CCOCC4)cc3)C2=O)c1 (configuration not stated),47%*
COc1ccc(Cl)cc1/C=C1\C(=O)Nc2ccc(Br)cc21,35%*
COc1ccc(-c2noc([C@@H]3C[C@H](NS(=O)(=O)c4cccs4)CN3C)n2)cc1,41%*
O=c1c2c(-c3ccccc3)csc2ncn1Cc1csc(-c2ccc(Cl)cc2)n1,i
CC(=O)N1CCN(c2ncccc2CNC(=O)CSc2ccccc2)CC1,i
N#Cc1ccc(Br)cc1/C=C/C(=O)O,80%*
CCc1c(C)nn(CCNC(=O)c2ccc(-n3cnnc3)cc2)c1C,i
O=C(c1ccccc1Br)N1N=C(C2CCCCC2)CC1(O)C(F)(F)F (configuration not stated),i
Cc1nc2c(ccc3nc(NC(=O)c4ccc(C)c(C)c4)sc32)s1,41%*
SMILES,ST2 IL33 inh
O=C1CCCC2=C1C(c1ccc(Cl)cc1)N(C(=O)c1ccccc1)c1ccccc1N2 (configuration not stated),i
COc1ccc(Cl)cc1/C=C1/NC(=O)NC1=O,i
COc1ccc2cc3cc(C(=O)Nc4ccccc4F)sc3nc2c1,41%*
O=C1CC(c2cccc([N+](=O)[O-])c2)CC2=C1C(c1ccc(Cl)cc1)Nc1ccccc1N2 (configuration not stated),i
O=C(CSc1ccc2nnc(-c3cccnc3)n2n1)N1CCCCC1c1ccc(F)cc1 (configuration not stated),i
Cc1cccc(N2C(=O)CC(Sc3nccc(C)n3)C2=O)c1 (configuration not stated),i
CCN(CC)C(=O)Cn1cc(/C=C2\C(=O)NC(=O)N(CC)C2=O)c2ccccc21,i
CC12CC(c3ccccc3O1)N(C(=O)c1cccs1)C(=O)N2c1ccc(F)cc1 (configuration not stated),i
COc1ccc(-n2c(CCN)n[nH]c2=O)cc1OC,i
CCOC(=O)c1c(-c2ccccc2)csc1NC(=O)c1cc(CC(C)C)on1,i
COc1ccccc1N1CCN([C@H]2[C@@H]3OC[C@@H](O3)[C@@H](NCc3ccc(OC(F)(F)F)cc3)[C@@H]2O)CC1,i
OCC(O)(c1ccccc1)c1ccccc1,i
COc1cc([C@H]2NCC[C@@]3(O)CCCC[C@H]23)cc(OC)c1OC,i
CN1C(=O)C2(CCCN(C(=O)c3c[nH]c(=O)cn3)C2)c2ccccc21 (configuration not stated),i
Clc1cccc(CN2CCOCC2)c1Cl,i
CCc1ccc(N2C(=O)Nc3ccc(Br)cc3C2(O)C(=O)NC(C)CC)cc1 (configuration not stated),i
Cc1ccc2nc(-c3ccc(C)o3)c(Nc3ccccc3)n2c1,i
N.N.[Cl-].[Cl-].[Pt+4],77%*
Cc1nc2ccccc2c(=O)[nH]1,i
CCCC(C)NC(=O)c1ccc(N(C)C)cc1 (configuration not stated),i
COc1ccccc1C(=O)N/C(=C\c1ccc2c(c1)OCO2)C(=O)NCc1ccco1,i
CCOC(=O)c1c(C)[nH]c(C(=O)N2CCCC(N(C)CCc3ccccc3)C2)c1C (configuration not stated),i
CCOc1ccc([N+](=O)[O-])cc1C1Nc2ccccc2-c2nnc(SC)nc2O1 (configuration not stated),i
COc1ccc(CCC(=O)Nc2ccc(N(C)C)cc2)cc1,46%*
COc1ccc(Cc2nc3cc(C)c(C)cc3n(C)c2=O)cc1Br,i
CC(C)C(NS(=O)(=O)c1cccc2nsnc12)C(=O)NC1CCCC(C)C1C (configuration not stated),i
CC(C)C[C@H]1CN(C(=O)c2ccc(-c3nnn(C)n3)cc2)CC[C@@]1(C)O,i
O=[N+]([O-])C1=Cc2cc(Br)cc(Br)c2OC1c1ccc2c(c1)OCO2 (configuration not stated),60%*

# Bioassay records deposited in PubChem by Paczesny and Yang Labs, IUPUI and University of Michigan.
